The test system of experiment [1] is Vero E6 infected with SARS-CoV-2. Nature of the experiment: morphology score (similarity to uninfected cells); higher = more like uninfected cells. To be noted: 24 h.
Experiment [2] shares this test system. The experiment can be described thus: SARS-CoV-2 infection rate relative to infected DMSO; higher = more infection, active = 60 or less. To be noted: 24 h.

Compound `CC(CC(C(N)=O)(c1ccccc1)c1ccccc1)N(C)C` (stereo unspecified) [aminopentamide] (10 µM) came in with a morphology score in experiment [1] of 0.0885. In experiment [2], the SARS-CoV-2 infection rate is 104% (inactive).
In the same order, the values of `C[N+]1(C)CCC(OC(=O)C(O)(c2ccccc2)C2CCCC2)C1` (stereo unspecified) [glycopyrrolate] (10 µM) are 0.122 and 107% (inactive).
In the same order, the values of `Oc1cccc2cccnc12` [oxyquinoline] (10 µM) are 0.202 and 93.5% (inactive).
The like results for `C/C(O)=C(\C#N)C(=O)Nc1cc(Br)ccc1Br` (10 µM) were, in that order, 0.00477 and 105% (inactive).
As to `CO[C@H]1/C=C/O[C@@]2(C)Oc3c(C)c(O)c4c(O)c(c(/C=N/N5CCN(C)CC5)c(O)c4c3C2=O)NC(=O)/C(C)=C\C=C\[C@H](C)[C@H](O)[C@@H](C)[C@@H](O)[C@@H](C)[C@H](OC(C)=O)[C@@H]1C` [rifampin] (0.833333 µM), the morphology score in experiment [1] is -0.0289. Also, in experiment [2], the SARS-CoV-2 infection rate was 112% (inactive).
The like results for `COc1ccc(Cl)cc1NC(=O)Nc1cc(C)nc2ccccc12` (10 µM) were, in that order, 0.148 and 96.5% (inactive).
As to `CCC(=O)O[C@H]1CC[C@H]2[C@@H]3CCC4=CC(=O)CC[C@]4(C)[C@H]3CC[C@]12C` (10 µM), the morphology score in experiment [1] was -0.129. In addition, in experiment [2], the SARS-CoV-2 infection rate is 110% (inactive).
Consider `CC(=O)c1ccc(NS(C)(=O)=O)c(Oc2ccc(F)cc2F)c1` (10 µM), for which the morphology score in experiment [1] was 0.115. For the same compound, in experiment [2], the SARS-CoV-2 infection rate was 92.5% (inactive).
In the same order, the values of `N=C(N)c1ccc(/C=C/c2ccc(C(=N)N)cc2O)cc1` [hydroxystilbamidine] (10 µM) are 0.115 and 109% (inactive).
The like results for `CC(=O)Nc1ccc(S(=O)(=O)Nc2ccc([N+](=O)[O-])cc2)cc1` [sulfanitran] (10 µM) were, in that order, -0.126 and 108% (inactive).
In the same order, the values of `CC(C)(N)c1nc(-c2ccc(OC(F)(F)F)cc2)c[nH]1` (10 µM) are 0.0118 and 103% (inactive).
In the case of `O=C(Cc1ccc(Cl)c(Cl)c1)N1CCCC[C@@H]1CN1CCCC1` (10 µM), the morphology score in experiment [1] turned out to be 0.168. Further, in experiment [2], the SARS-CoV-2 infection rate is 91.5% (inactive).
The like results for `Cc1ccccc1OCC(O)CO` (stereo unspecified) [mephenesin] (10 µM) were, in that order, 0.141 and 99.5% (inactive).
The like results for `C=C1C(=O)[C@]23[C@H](O)[C@H]1CC[C@H]2[C@@]12CO[C@]3(O)[C@@H](O)[C@@H]1C(C)(C)CC[C@@H]2O` [Oridonin (Isodonol)] (0.833333 µM) were, in that order, 0.108 and 97% (inactive).
In the same order, the values of `CC(C)(Sc1ccncc1-c1ccc(C#N)c2ccccc12)C(=O)O` [verinurad] (10 µM) are 0.122 and 98% (inactive).
In turn, `CCOc1cc2ncc(C#N)c(Nc3ccc(OCc4cccc(F)c4)c(Cl)c3)c2cc1NC(=O)/C=C/CN(C)C` (10 µM) showed a morphology score in experiment [1] of -0.202. For the same compound, the SARS-CoV-2 infection rate in experiment [2] is 99.5% (inactive).
In the same order, the values of `C=CC(=O)N1CCC(Oc2cc3c(Nc4ccc(Cl)c(Cl)c4F)ncnc3cc2OC)CC1` [poziotinib] (10 µM) are -0.0962 and 108% (inactive).
In the same order, the values of `CC(C)C(=O)OC[C@H]1O[C@@H](n2ccc(N)nc2=O)[C@](C)(F)[C@@H]1OC(=O)C(C)C` [mericitabine] (10 µM) are 0.0222 and 102% (inactive).
Compound `Oc1ccc(Cl)c2c1CCC2` [chlorindanol] (10 µM) displayed a morphology score in experiment [1] of 0.109. The SARS-CoV-2 infection rate in experiment [2] is 102% (inactive).
In the case of `Oc1cc(O)c2c(c1)O[C@H](c1ccc(O)c(O)c1)[C@@H](O)C2` [cianidanol] (10 µM), in experiment [1], the morphology score was -0.0417. Moreover, the SARS-CoV-2 infection rate in experiment [2] was 110% (inactive).
The like results for `CC(C)OC(=O)C(C)(C)Oc1ccc(C(=O)c2ccc(Cl)cc2)cc1` [fenofibrate] (10 µM) were, in that order, 0.0415 and 101% (inactive).
In the same order, the values of `COc1cc(/C=C(\C#N)C(N)=O)cc(CSc2nc3ccccc3s2)c1O` [tyrphostin-AG-825] (10 µM) are -0.108 and 108% (inactive).
Take `C[C@H]1N=C(N(C)C)N=C(N)N1` [imeglimin] (10 µM): in experiment [1], the morphology score was 0.0246. For the same compound, the SARS-CoV-2 infection rate in experiment [2] was 99% (inactive).
In the same order, the values of `CCN(CC)C(=O)N[C@H]1C=C2c3cccc4[nH]cc(c34)C[C@H]2N(C)C1` [lisuride] (10 µM) are -0.111 and 110% (inactive).
In turn, `Cc1cc2c(C(C)C)c(O)c(O)c(C=O)c2c(O)c1-c1c(C)cc2c(C(C)C)c(O)c(O)c(C=O)c2c1O` [gossypol] (0.833333 µM) showed a morphology score in experiment [1] of -0.0839. In addition, in experiment [2], the SARS-CoV-2 infection rate is 104% (inactive).
The like results for `N#Cc1ccc(C(c2ccc(C#N)cc2)n2cncn2)cc1` [letrozole] (10 µM) were, in that order, 0.138 and 102% (inactive).
In turn, `O=S(=O)(N[C@H](CO)C(C(F)(F)F)C(F)(F)F)c1ccc(Cl)s1` [begacestat] (10 µM) had a morphology score in experiment [1] of 0.00774. Also, in experiment [2], the SARS-CoV-2 infection rate is 98% (inactive).
In turn, `CN1c2ccccc2C(NCCCCCCC(=O)O)c2ccc(Cl)cc2S1(=O)=O` (stereo unspecified) [tianeptine] (10 µM) came in with a morphology score in experiment [1] of 0.237. The SARS-CoV-2 infection rate in experiment [2] is 104% (inactive).

Values taken from the supplement of paper PMC13380429.
